LASV entry inh: blocks Lassa virus binding to or entry into cells. 1.2% of 300,000 active. Potency, µM (titrated, usually from 37.9 µM), without a hit: top-dose activity change, negative = inhibition, actives largely listed as inhibitors. Lassa virus pseudotype entry inhibition, cell reporter. AID 540256; calls by dose curve; tested in HEK293 cells; further: potency means the concentration at half of the fitted maximal effect; on the % scale 0 is the no-effect control and ±100 the full control effect; nearly all actives have a fitted effect of over 50% in size
FMDV inh: foot and mouth disease virus antiviral activity; Potency, µM (highest dose often 57.9 µM), for the others: at the top dose activity change, negative = inhibition, actives largely listed as inhibitors; FMDV antiviral cell-based qHTS; 1.2% of 410,000 active; calls by dose curve; tested in HEK293T cells; further: read-out not given here; potency means the concentration at half of the fitted maximal effect; on the % scale 0 is the no-effect control and ±100 the full control effect; nearly all actives have a fitted effect of over 45% in size
HCMV inh: human cytomegalovirus inhibition. HFF cells, HCMV-luciferase reporter, 72 h; hits give low values. activity change, negative = inhibition, % at 57.5 µM. 4.5% of 410,000 active. AID 1259415; in the data active means activity change below about -60%; inconclusive means no clear call, values can overlap the other calls; inactive means above about -39%; further: on the % scale 0 is the no-effect control and ±100 the full control effect
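After 16 h attachment at 37C, HFF cells received test compound and HCMV-luciferase (1 PFU/cell); reporter luminescence read 72 h later, data normalized against buffer-only and known inhibitor Salinomycin.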
HCV inhibitor: HCV inhibition; Huh7.5.1 HCVcc-Cre infection, luciferase reporter, 44 h; Potency, µM (doses to about 41.8 µM), without a hit: at the highest dose activity change, negative = inhibition, hits mostly inhibitors; 3.4% of 340,000 active; active means well fitted inhibition curve with a large enough effect; inconclusive means small, poorly fitted or top-dose-only effect, or another doubt; inactive means no such curve, though single readings can be large or run the other way; further: potency means the concentration at half of the fitted maximal effect; on the % scale 0 is the no-effect control and ±100 the full control effect
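Luciferase read-out (15 sec integration) after a 15 min room-temperature substrate step quantifies HCVcc-Cre infection. Cells, 1,000 per well, had compound added 4 h post-plating, then virus at ~0.5 moi, and were cultured 44 h.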
SARS PLP yeast: SARS-CoV PLP inhibition in yeast; AID 485353; Potency, µM (doses to about 32.9 µM), for inactives: top-dose activity, positive = growth rescue, hits mostly activators; S. cerevisiae expressing SARS-CoV PLpro, growth rescue; 0.19% of 330,000 active; calls by dose curve; further: potency means the concentration at half of the fitted maximal effect; 0% is about no effect; nearly all actives have a fitted effect of over 55% in size
Marburg entry inh: blocks Marburg virus binding to or entry into cells | 1.8% of 300,000 active | Marburg virus pseudotyped entry inhibition, cell reporter | Potency, µM (highest dose often 37.8 µM), for inactives: top-dose activity change, negative = inhibition, actives largely listed as inhibitors | AID 540276; calls by dose curve; tested in HEK293 cells; further: potency means the concentration at half of the fitted maximal effect; on the % scale 0 is the no-effect control and ±100 the full control effect
An asterisk follows results filed as active; ? = inconclusive; . = not tested or not shown; [ ] = remark or other dose. Compounds with a hit are over-represented: about 8% of the library has one in this group of screens.

SMILES | LASV entry inh | FMDV inh | HCMV inh | HCV inhibitor | SARS PLP yeast | Marburg entry inh
CC(C)(C)NC(=O)COC(=O)c1snc(C(=O)NC2CCCCC2)c1N | ? | ? | ? | 7.1µM* | -3% | -13%
CCCN(C)C1CN(Cc2cn(Cc3cccc(C(F)(F)F)c3)nn2)S(=O)(=O)C1 (centres undefined) | . | -13% | -100* | . | . | .
COc1cccc(-c2c(-c3cc(OC)cc(OC)c3)n(C)c3ccc(-c4cccc5[nH]ccc45)cc23)c1 | . | -6% | 28 | ? | 7% | -2%
CCn1c(CCl)nc2cc(S(=O)(=O)N3CCOCC3)ccc21 | ? | 28µM* | 20 | ? | -1% | -14%
CCOC(=O)c1cnc(SCC(=O)Nc2sc(C)c(C)c2C#N)nc1N | ? | -8% | -64* | -10% | 0% | ?
COc1ccc2c(CNCCc3ccc(SC)cc3)c(C(=O)O)n(Cc3ccc(F)cc3)c2c1 | ? | -18% | -74* | . | . | .
O=C(CSc1nnc(CNc2ccc(F)cc2)n1CC1CCCO1)N1CCOCC1 (centres undefined) | -4% | 11% | -98* | 14% | 9% | 8%[46.1 µM]
O=C(COc1ccccc1F)Nc1ccc2nc(SCC(=O)N3CCOCC3)sc2c1 | -21%[46.1 µM] | ? | -68* | . | . | ?
Cc1cc(C)c2nc(NNC(=O)c3cc(-c4cccs4)nc4ccccc34)sc2c1 | ? | ? | -21 | 10µM* | ? | ?
O=C(Nc1ccc2oc(-c3ccncc3)nc2c1)c1ccc([N+](=O)[O-])o1 | -26%[46.1 µM] | 8% | -102* | 10µM* | -10% | ?
COc1ccc(/C(C)=N/Nc2nc(C)cc(-c3ccccc3)n2)cc1 | ? | ? | -94* | 10µM* | . | 2.5µM*
COC(=O)c1ccc2c(=O)[nH]c(CCl)nc2c1 | ? | ? | 1 | ? | 0% | 13µM*
C=CCNC(=O)Nc1ccc(F)c(Cl)c1 | . | 20% | -94* | -5% | 1% | .
CCCCNc1ncnc2c1cnn2Cc1ccc(Cl)cc1 | . | -5% | -21 | ? | 0% | .
COc1ccc(OC)c(-c2cc(C3CCN(c4ncccc4[N+](=O)[O-])CC3)[nH]n2)c1 | ? | ? | -29 | 11µM* | -17% | ?
CC(C)NC(=O)N(C)C[C@@H]1Oc2ccc(NC(=O)CCN3CCOCC3)cc2CC(=O)N([C@@H](C)CO)C[C@@H]1C | . | -14% | -1 | 9% | -17% | .
CN1CCN(CCCNC(=O)Cn2ncc3c4ccccc4n(C)c3c2=O)CC1 | . | -17% | 9 | -17% | 13% | .
O=C(Nc1ccc2c(c1)oc1ccccc12)C1CC1 | 12% | 28% | 86 | 10µM* | -18% | ?
O=C(CCN1C(=O)/C(=C\c2ccccc2)SC1=S)N1CCOCC1 | -11% | 0% | -11 | -6% | 4% | -16%[46.1 µM]
CCc1ccccc1NC(=O)C1(C)Cc2ccccc2C(=O)O1 (centres undefined) | 15%[46.1 µM] | -23% | -4 | . | . | 0%[46.1 µM]
CCCCCNC(=O)C1(C)CCc2nc3cc(C)c(C)cc3n21 (centres undefined) | . | . | -11 | . | . | .
COc1cc2c(cc1OC)C(COc1ccccc1OC)N(C(=O)CC(C)C)CC2 (centres undefined) | 0%[46.1 µM] | -3% | 2 | . | . | .
COCCCNC(=S)NC(=O)c1ccc(C)cc1 | ? | -9% | -11 | -4% | 13% | ?
COc1ccccc1-n1cnnc1SCC(=O)Nc1cc(C(C)(C)C)nn1-c1ccccc1 | -11% | -27% | ? | ? | 6% | -21%
Cc1oc(-c2ccccc2NC(=O)C2CCCO2)nc1CNC(=O)c1cc(F)c(F)cc1F (centres undefined) | . | -6% | . | . | . | .
SMILES | LASV entry inh | FMDV inh | HCMV inh | HCV inhibitor | SARS PLP yeast | Marburg entry inh
COc1cccc(CNC(=O)c2ccc(-n3c(C)cc4c3CCC(C)C4)cc2)c1 (centres undefined) | ? | -22% | -83* | . | . | .
OC1CCCCC1/C=N/n1c2c(c3c1CCCC3)CCCC2 (centres undefined) | . | . | . | . | . | 12%
CN(C)CCCN1C(=O)c2cccc3cccc(c23)C1=O | -18% | -10% | -64* | ? | -1% | ?
COCCNC(=O)c1sc2nc(-c3ccccc3)cn2c1C | 23% | 25% | -15 | 5% | 3% | 34%
Clc1ccc2nc(-c3cccs3)c(Nc3ccc4c(c3)OCCO4)n2c1 | 13%[46.1 µM] | -6% | 31 | . | . | 25%[46.1 µM]
CCOC(=O)N1CCN(c2ccc(S(=O)(=O)N3CCOCC3)cc2[N+](=O)[O-])CC1 | 20% | -16% | -11 | -6% | -2% | -7%
CCCCn1c(N)c(N(CC(C)C)C(=O)CSc2nn(-c3ccc(F)cc3)c(=S)s2)c(=O)[nH]c1=O | . | -21% | 0 | ? | . | .
Cc1ccc(S(=O)(=O)N[C@@H]2COC(=O)[C@@H](C)COC(=O)CC=C[C@H]2C)cc1 | . | . | . | . | . | 7%[14.2 µM]
CC1(C)CC(NC(=O)C2=C(C(=O)NC3CC(C)(C)NC(C)(C)C3)CCCC2)CC(C)(C)N1 | . | . | . | . | . | -17%
Cc1c(C(=O)N2CCN(c3ccccc3F)CC2)sc2ncn(CC(=O)N3CCOCC3)c(=O)c12 | 0% | -16% | -25 | 12% | 4% | -12%
CCn1nc(NC(C)=O)c2cc3cccc(C)c3nc21 | . | -16% | 5 | ? | 0% | .
C=CC(COCc1ccccc1)N(C(=O)OC(C)(C)C)S(=O)(=O)c1ccccc1Br (centres undefined) | . | ? | -21 | -25% | 1% | .
CC(=O)N1CCN(CC(=O)Nc2ccc([N+](=O)[O-])cc2Br)CC1 | 25% | -17% | 24 | ? | 5% | -9%[46.1 µM]
COc1ccccc1-c1ccnc(-n2ncc(C(=O)NCCc3ccccn3)c2C)n1 | . | 28% | . | . | . | .
COc1cc(/C=C/C(=O)c2ccc([N+](=O)[O-])o2)ccc1O | . | ? | -77* | ? | 1% | .
CSc1ccn(CCC(=O)O)c(=O)n1 | ? | -5% | -28 | 6% | 10µM* | ?
NC(=O)c1ccc(NC(=O)C#Cc2ccccc2)cc1 | 2.2µM* | -6% | -103* | ? | 0% | 4.5µM*
Cc1nc(Oc2ccccc2)c2oc3ccccc3c2n1 | ? | -20% | ? | ? | -1% | -6%
COC(=O)c1ccc(C2c3[nH]c4ccccc4c3C[C@H]3C(=O)N(C4CCN(Cc5ccccc5)CC4)CC(=O)N23)cc1 (some centres undefined) | . | 0% | -1 | 10µM* | 0% | .
CSc1nc(Cl)c(Br)c(Nc2c[nH]c(=O)[nH]c2=O)n1 | ? | -7% | -34 | 6% | . | 23%[46.1 µM]
Cc1cc(C)n(-c2nc(NCCCN(C)C)c3c4c(sc3n2)COC(C)(C)C4)n1 | -25% | 0% | -21 | -2% | 3% | ?
O=C(N/N=C\c1ccc([N+](=O)[O-])s1)C1COc2ccccc2O1 (centres undefined) | . | -18% | -4 | 10µM* | -1% | .
Cc1cccc2c(C(=O)N3CCN(C(=O)c4ccco4)CC3)cc(-c3cccc(Br)c3)nc12 | ? | 18µM* | -64* | ? | -4% | ?
Cc1cccc(-c2noc(CN(C(=O)c3ccc4c(c3)OCO4)C(C)C)n2)c1 | -32% | ? | 0 | ? | -14% | ?
Cc1ccc(CNC(=O)CSc2c3c(nc4cc(Cl)ccc24)CCCC3)o1 | 21µM* | 28µM* | 6 | 4.5µM* | -18% | ?
COCc1c(C(=O)N2CCN(C(C)C)CC2)cnn1-c1nccc(-c2cc(C)sc2C)n1 | . | -10% | . | . | . | .
CCc1nn(-c2ccccc2)c(=S)c2ccccc12 | 17% | -15% | -63* | ? | 1% | 19%[46.1 µM]

Bioassay records as filed in PubChem.
